Results from PubChem BioAssay (NCI).
The panel holds about 83,000 compounds, 20% with a hit somewhere; the sample as a whole holds those more often.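 Cell lines were cultured in 96-well plates, exposed to a single compound concentration, and assessed for percent growth 48 hours later.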 A number with no mark means an inactive call. Calls of active or inactive are those of the source. The calls were made as follows: active = growth percent below 10; inactive = the rest.

Assays:
Test in all cases: NCI-60 one-dose screen, 48 h (100 = growth as untreated, 0 = no growth, -100 = all killed)
Details in all cases: 10 µM unless noted
T-47D breast = test system: T-47D breast
BT-549 breast = test system: BT-549 breast
MDA-MB-435 melanoma = test system: MDA-MB-435 melanoma
SW-620 colon = test system: SW-620 colon
MCF7 breast = test system: MCF7 breast
HCT-116 colon = test system: HCT-116 colon
HCC-2998 colon = test system: HCC-2998 colon
KM12 colon = test system: KM12 colon

| SMILES | growth (T-47D breast) | growth (BT-549 breast) | growth (MDA-MB-435 melanoma) | growth (SW-620 colon) | growth (MCF7 breast) | growth (HCT-116 colon) | growth (HCC-2998 colon) | growth (KM12 colon) |
| --- | --- | --- | --- | --- | --- | --- | --- | --- |
| C/C(=N\O)c1ccc(Cl)cc1 | 110% | 96% | 112% | 99.9% | 101% | 97.5% | 95.9% | 118% |
| COc1ccc(Nc2nnc(-c3ccc(OC)c(OC)c3)o2)cc1 | 79.1% | 61.8% | 109% | 97.7% | 90.9% | 77.8% | 120% | 85.1% |
| Cc1ccc(CNc2ccc3nc(CCC4CCCCC4)[nH]c3c2)cc1 | 3.58% (active) | 88% | 55.6% | 32.3% | 22.1% | 16.3% | -25.2% (active) | 39.3% |
| N#C/C(=C\c1c(-c2ccccc2)[nH]c2ccccc12)C(N)=O | 83.7% | 95.6% | 15.7% | 56.9% | 50.4% | 76.9% | 78.9% | 47.9% |
| COCCOc1cc2ncnc(N3CCN(c4cc(S(C)(=O)=O)c(C)cc4Cl)CC3)c2cc1OCCOC | 69.6% | 91.4% | 105% | 110% | 91.9% | 103% | 100% | 93.2% |
| CNC(=O)c1ccccc1Oc1nc(Nc2cc(OC)c(OC)c(OC)c2)ncc1Br | 62.2% | 62.7% | 74.5% | 46.7% | 44.5% | 46.5% | 51.6% | 11% |
| CCCOC(=O)Nc1nc2ccc(SCC(C)C)cc2s1 | 37.8% | 52.3% | -7.7% (active) | 33.8% | 19.7% | 34.6% | 77.1% | 38.8% |
| Cc1[nH]c(=O)[nH]c(=O)c1Br | 108% | 108% | 102% | 102% | 95.6% | 106% | 87.8% | 108% |
| COCCNC(=O)Nc1ccc2nc(-c3cccs3)c(-c3cccs3)nc2c1 | 58.1% | 94.4% | 94.1% | 89.2% | 78.9% | 92.7% | 101% | 95.2% |
| COc1cc(-c2csc(NC(=O)c3ccc(N4CCOCC4)c(C(F)(F)F)c3)n2)cc(OC)c1OC | -5.81% (active) | -7.47% (active) | 35.1% | 48.9% | 19.2% | 16% | 60.2% | 16.9% |
| O=C(CN1C(=O)S/C(=C\C(Cl)=C\c2ccccc2)C1=O)NCCc1ccc(O)cc1 | 11.4% | 22.1% | 2.68% (active) | 4.78% (active) | 20.1% | -78.8% (active) | 66.8% | 5.78% (active) |
| OB1OCc2cc(/C=C/c3cccc(C(F)(F)F)c3)ccc21 | 20.4% | 8.09% (active) | 20.8% | 15.5% | 21.8% | 0.518% (active) | 32.5% | 14.6% |
| COc1ccc(C(=O)Nc2cccc(-c3cc(=O)c4c(OC)c(OC)c(OC)cc4o3)c2)cc1 | 45% | 51.4% | 69.6% | 88% | 66.5% | 47.8% | 70.3% | 46.3% |
| Cn1cc(-c2csc(-c3c[nH]c4ccc(Br)cc34)n2)c2ccnc(Cl)c21 | 25.9% | 84.1% | 78.5% | 8.27% (active) | 46.6% | 49.8% | 82.9% | 50.8% |
| Cn1c(=O)cc2c3c(c(NCCCO)ccc31)C(=O)c1ccccc1-2 | 51.8% | 73.6% | 44% | 32.6% | 27.6% | 16.5% | 49.1% | 42.7% |
| O=C(Nc1ccc(Oc2cccc(F)c2)c(Cl)c1)c1cccnc1 | 33.5% | 48.6% | 1.64% (active) | 25.8% | 19.6% | 33.7% | 57.7% | 29.3% |

| SMILES | growth (T-47D breast) | growth (BT-549 breast) | growth (MDA-MB-435 melanoma) | growth (SW-620 colon) | growth (MCF7 breast) | growth (HCT-116 colon) | growth (HCC-2998 colon) | growth (KM12 colon) |
| --- | --- | --- | --- | --- | --- | --- | --- | --- |
| O=C(/C=C/c1ccccc1)Nc1ncc(Cc2ccccc2Cl)s1 | 21.1% | 55.2% | -44.4% (active) | 31.4% | 18.9% | 16% | 35.4% | 14% |
| CC(=O)N1N=C(c2ccc(Nc3nc(Nc4ccccc4)nc(Nc4ccccc4)n3)cc2)CC1c1cccc([N+](=O)[O-])c1 (stereo not drawn) | 66.4% | 111% | 96.1% | 94.9% | 91.4% | 95.5% | 103% | 129% |
| Cc1nc2sc(C(=O)Nc3cccc4ccccc34)c(N)c2cc1C(O)c1ccccc1 (stereo not drawn) | 45.4% | 40.2% | 0.328% (active) | 20.2% | 12.4% | 8.89% (active) | 5.55% (active) | 7.64% (active) |
| C=C1C(=O)O[C@H]2[C@H]1CC/C(COC(=O)c1cc3ccccc3s1)=C\CC[C@@]1(C)O[C@@H]21 | -50.2% (active) | -59% (active) | -71% (active) | -67.4% (active) | -41.9% (active) | -83.8% (active) | -76.6% (active) | -59.7% (active) |
| Cc1ccc(Nn2c(SCC(=O)Nc3nc(-c4ccccc4)cs3)nc(C)c2C)cc1 | -2.45% (active) | 63.5% | 76.7% | 98.8% | 28.5% | 40.2% | 92% | 82.9% |
| CS(=O)(=O)Nc1cc(-c2ccc3ncnc(Nc4ccc5c(cnn5Cc5ccc(F)cc5)c4)c3c2)cnc1Cl | 5.06% (active) | 9.27% (active) | 45.3% | 43.1% | 14.4% | 57% | 59.1% | 71.8% |
| CS(=O)(=O)c1ccc(-c2cnn3ccc(-c4cccc(S(=O)(=O)C5CC5)c4)nc23)cc1 | -6.07% (active) | 53.4% | 59.1% | 74.2% | 18% | 55.5% | 75.4% | 62% |
| CSc1nc2ccccc2cc1/C=C1/C=C(c2ccccc2)NC1=O | 79.9% | 77.4% | 3.27% (active) | 55.4% | 49.8% | 56.8% | 93.2% | 59.6% |
| COc1cc(OCc2cccc(Br)c2C)cc(OC)c1C=O | 37.8% | 70.9% | 87.8% | 88.6% | 63.9% | 68% | 96.5% | 94.5% |
| CC1=C2[C@@H](CC1)[C@]1(C)O[C@@](C(C)C)(C[C@H]1OC(=O)[C@H](C)O)[C@H]2OC(=O)/C=C/c1ccccc1 | 57.6% | 15.9% | 94.2% | 95.1% | 81.6% | 74.2% | 90.7% | 93.9% |
| Nc1n[nH]c2cccc(C#Cc3cccc(C(=O)Nc4cc(C(F)(F)F)cc(C(F)(F)F)c4)c3)c12 | 73.9% | 98.6% | 47.6% | 78.6% | 65.5% | 35.3% | 80.3% | 43.9% |
| O=C(Nc1nc2ccccc2s1)c1ccc(F)cc1 | 55.3% | 109% | 101% | 112% | 68.1% | 92.8% | 69.9% | 52.8% |
| Cn1c(I)c(C#CCO[Si](C)(C)C(C)(C)C)c(=O)[nH]c1=O | 61.9% | 97.1% | 97.4% | 11.4% | 88% | 94.6% | 99.7% | 107% |
| COc1ccc(C2=C(Nc3ccc(C(=O)Nc4ccccc4)cc3)C(=O)N(C)C2=O)cc1 | 68.8% | 115% | 106% | 106% | 102% | 107% | 98.5% | 91.6% |
| Cc1ccc2c(n1)C(=O)C(Br)=C(CC(C)C)C2=O | 82% | 99.4% | 104% | 64% | 93.2% | 61.6% | 105% | 99.3% |
